Screening results (PubChem BioAssay)
An excerpt weighted towards active compounds, which were near 7.4% of everything screened.
NPC1 promoter act – NPC1 promoter activation | Huh7 NPC1 promoter luciferase reporter, 24 h | Potency, µM (top dose mostly 9.22 µM), for the others: at the top dose activation, most hits filed as activators | 320,000 tested, 2.4% active | AID 485313; note: % of control where 0% means no effect; nearly all actives have a fitted effect of over 60% in size
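Quantitative HTS used a cell-based reporter: Huh7 cells stably bearing the NPC1 promoter upstream of luciferase were treated with compounds for 24 h, and promoter activation was read as luminescence.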
Rab9 prom act – Rab9 promoter activation; Huh7 Rab9 promoter-luciferase reporter, luminescence, 24 h; Potency, µM (top dose mostly 9.22 µM), for inactives: at the top dose activation, negative = inhibition, usual class: activators; 320,000 tested, 2.8% active; AID 485297; note: % of control where 0% means no effect; nearly all actives have a fitted effect of over 60% in size
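Using Huh7 cells stably transfected with Rab9 promoter–luciferase, compounds were incubated 24 h at 37 °C, 5% CO2; luciferase luminescence was read 10 min after reagent addition.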
SMN2 splice enh – SMN2 splice variant enhancement. AID 1458. 210,000 tested, 2.8% active. HEK293 SMN2-luciferase splicing reporter, luminescence, 30-36 h. Potency, µM (top dose mostly 46.1 µM), without a hit: at the highest dose activity change, positive = activation, actives largely listed as activators; note: % of control where 0% means no effect; nearly all actives have a fitted effect of over 55% in size
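qHTS luciferase splicing reporter: luminescence rises when SMN2 exon 7 is included in transfected HEK293 cells. Compound exposure lasted 30-36 h at 37C, with 4.5 mM final sodium butyrate as control, followed by a ONE-Glo read.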
FLuc counter – counter-screen for miR-21 project: firefly luciferase inhibitors or activators. Potency, µM (highest dose often 57.5 µM), for the others: at the highest dose activity change, negative = inhibition, hits mostly inhibitors. 360,000 tested, 6.9% active. purified FLuc, Km substrates, luminescence inhibition;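 note: plate controls were vehicle for no effect and reference inhibitor for full effect; nearly all actives have a fitted effect of over 55% in size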
Target sequence (P08659 whole entry, looked up): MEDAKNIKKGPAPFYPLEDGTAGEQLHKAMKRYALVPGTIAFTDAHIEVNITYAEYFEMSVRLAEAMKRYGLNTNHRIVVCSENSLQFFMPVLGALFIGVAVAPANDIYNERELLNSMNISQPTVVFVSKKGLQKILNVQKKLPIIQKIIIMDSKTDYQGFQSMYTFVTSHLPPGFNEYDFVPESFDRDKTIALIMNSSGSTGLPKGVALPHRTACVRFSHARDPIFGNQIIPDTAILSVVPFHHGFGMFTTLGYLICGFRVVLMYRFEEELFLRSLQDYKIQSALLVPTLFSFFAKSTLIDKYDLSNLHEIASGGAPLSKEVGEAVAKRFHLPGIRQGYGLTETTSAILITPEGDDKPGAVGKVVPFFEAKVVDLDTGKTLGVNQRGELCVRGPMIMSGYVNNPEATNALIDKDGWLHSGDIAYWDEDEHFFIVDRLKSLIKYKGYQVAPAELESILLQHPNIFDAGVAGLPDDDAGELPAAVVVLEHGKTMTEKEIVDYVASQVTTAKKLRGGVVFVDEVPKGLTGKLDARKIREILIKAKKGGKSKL
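Purified P. pyralis luciferase (10nM final) with 10uM D-luciferin and 10uM ATP (Km levels) in 50mM Tris acetate pH 7.5, 10mM Mg acetate, 0.01% Tween-20, 0.05% BSA; qHTS 6-point titration, ~60 µM downward; luminescence read.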
ELG1 genotoxic – induces genotoxicity in HEK293T cells with luciferase-tagged ELG1. HEK293T ELG1-luciferase reporter, luminescence, 16 h. 330,000 tested, 1.3% active. Potency, µM (highest dose often 46 µM), for inactives: top-dose activity change, positive = activation, most hits filed as activators; note: % of control where 0% means no effect; nearly all actives have a fitted effect of over 60% in size
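Genotoxicity was scored as increased ELG1-luciferase reporter signal, measured by ONE-Glo luminescence (30 min, room temperature). Compound or vehicle exposure of the HEK293T reporter cells lasted 16 hr at 37°C.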
* = called active by the depositor; ? = inconclusive; . = no result shown; [ ] = dose if it differs, or a comment. Calls come from the whole dose curve; as a rule, active = well fitted curve in the direction sought with a large enough effect; inconclusive = small, poorly fitted or top-dose-only effect, or another doubt; inactive = no such curve, though single readings can be large; an effect the other way counts as inactive or inconclusive. Potency is the fitted concentration of half-maximal effect.

SMILES	NPC1 promoter act	Rab9 prom act	SMN2 splice enh	FLuc counter	ELG1 genotoxic
COc1ccccc1OCC(=O)Nc1ncc(C)s1	1.58µM*	1.78µM*	.	2.39µM*	?
O=C(NCCS(=O)(=O)N1CCN(c2cccc(Cl)c2)CC1)c1cc(=O)c2ccccc2o1	1.8%	-1.5%	.	-0.4%	-0.2%[9.26 µM]
CCOC(=O)c1cnc(SCC(=O)c2ccc3c(c2)OCCO3)nc1N	0.0%	?	14.1%	21.3µM*	4.2%
CCOC(=O)c1cc(-c2ccccc2)n(CCC(=O)Nc2nc3c(C)cccc3s2)c1C	.	.	.	-1.3%	.
Cc1ccc(-c2csc(NC(=O)CSc3nc4ccccc4o3)n2)cc1	25.8%	24.6%	14.1µM*	.	?
C=CCc1cccc(C=Nc2cccn3cc(-c4ccccc4)nc23)c1O	?	?	25.1µM*	-16.8%	?
COc1ccccc1C(C)NCC(=O)Nc1ccccc1C(F)(F)F (stereo not given)	-0.5%	6.4%	4.47µM*	-9.3%	-4.5%
Cc1cc(NC(=O)CN2C(=O)NC3(CCCCCC3)C2=O)ccc1Br	-0.2%	-8.7%	.	-4.5%	-2.6%
COc1ccc(NC(=O)Cn2nnc(C(=O)NCc3cccs3)c2N)cc1	0.9%	0.0%	-16.9%	-0.8%	?
O=C(Nc1ccc(OCc2cc(=O)n3c4c(sc3n2)CCCC4)cc1)c1ccc(F)cc1	.	.	1.8%	1.2%	.
Cc1cc(-c2ccc(C(=O)O)s2)cnc1N	?	?	12.6µM*	12µM*	?
O=C(N/N=C\c1cccc([N+](=O)[O-])c1O)C1COc2ccccc2O1 (stereo not given)	5.7%	-4.8%	15.5%	19µM*	2.2%
CCn1cc(CN2CCCC(C(=O)Nc3ccc(-c4cscn4)cc3)C2)cn1 (stereo not given)	1.2%	4.7%	.	0.0%	1.5%
Cc1ccc(NC(=O)NCCN2CCCCC2)cc1C	-5.5%	-0.4%	.	2.5%	0.2%
COc1ccc(C(=O)COC(=O)c2ccco2)cc1	?	2.6%	12.3%	1.07µM*	?
Cc1ccc2nc(NC(=O)CN3C(=O)NC4(CCCCC4)C3=O)sc2c1	1.0%	11.8%	.	5.36µM*	-2.1%
O=C(NCCn1cc(SCc2ccccc2Cl)c2ccccc21)c1cccs1	.	.	-25.5%	-17.8%	.
CCCOc1ccc(C(=O)NCC2OCCc3ccccc32)cc1 (stereo not given)	.	.	-9.7%	?	.
Cc1ccc(C)c(NC(=O)C(Cc2ccccc2)n2cccc2)c1 (stereo not given)	.	.	-48.4%	0.9%	.
Cc1ccc(C(=O)O)cc1-c1ccc(C=C2C(=O)c3ccccc3C2=O)o1	-0.1%	-4.4%	15.6%	16.9µM*	-0.4%
Fc1ccccc1NC(=S)NCCc1ccc(Cl)cc1	?	?	.	19µM*	?
O=C(/C=C/c1ccco1)Nc1ccc(Cl)c(-c2nc3cc(Cl)ccc3o2)c1	.	.	-6.0%	-14.1%	.
CC(=O)c1ccc(NC(=O)COc2ccccc2-c2nc(C(C)C)no2)cc1	.	.	.	-2.4%	.
Cc1nnsc1S(=O)c1ccccc1Cl (stereo not given)	-0.6%	-5.0%[1.84 µM]	.	1.2%	1.5%
CCN(CC)CCC(c1ccc2c(c1)OCO2)c1c(O)cc(OC)cc1OC (stereo not given)	-6.8%	-6.5%	.	-1.3%	1.1%
SMILES	NPC1 promoter act	Rab9 prom act	SMN2 splice enh	FLuc counter	ELG1 genotoxic
C/C(=N\NC(=O)c1ccc(F)cc1)c1ccc(NC(=O)Cc2ccccc2)cc1	0.8%	27.6%	.	-4.8%	?
O=C(O)c1ccc2c(c1)OCCCO2	-0.4%	-0.5%	.	-0.9%	0.0%
COc1ccc(Nc2nc(N)nc(CSc3nncn3C)n2)cc1	17.4%	?	19.0%	15.1µM*	20.6µM*
CCn1cnc2cc(NCc3ccc(N(C)C)cc3)ccc21	0.1%	-3.0%	-18.1%	?	?
CCOC(=O)Oc1c(OC)cc(C(=O)O[C@@H]2C[C@@H]3CN4CCc5c([nH]c6cc(OC)ccc56)[C@H]4C[C@@H]3[C@H](C(=O)OC)[C@H]2OC)cc1OC	-12.6%	-2.5%	.	2.0%	-45.2%
Cc1ccc(N2C(=O)c3n[nH]c(C)c3C2c2ccccc2Cl)cc1 (stereo not given)	.	.	10.6%	-14.6%	.
COc1ccc(OCC(=O)N/N=C2/C=C(C)CC2)cc1	0.3%	-12.2%	3.0%	-5.7%	-1.0%
CC(=O)c1ccc(OCc2cc(C(=O)N(C)CCOc3ccc(C)cc3)no2)cc1	2.51µM*	3.98µM*	.	9.53µM*	2.91µM*
